Values joined by “and” are separate entries in the source; they are usually repeats but may differ in a detail not shown here. Equal values may be shown once. Records with an inconclusive call do not appear. More than one record can exist for a structure, and the calls need not agree. Active and inactive are the calls of the source. Unless noted, calls follow the shape of the dose curve; as a rule, active = well fitted curve in either direction with a large enough effect (not every such curve was filed as active); inconclusive = small, poorly fitted or top-dose-only effect, or another doubt; inactive = flat fitted curve, though single readings scatter.
Columns and labels:
[1] = AP1 Signaling Pathway (AID 357); conditions: ME-180 AP-1-bla reporter, EGF-induced, beta-lactamase ratio, 5 h; also: % is scaled to controls: 0 for no effect and ±100 for the full control effect
Outline: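 AP-1-bla ME-180 cells with beta-lactamase reporter under AP-1 response element, stimulated with EC50 EGF; compounds titrated, 5 hours at 37 degrees Celsius. CCF4 read at 460/530 nm ratio; positive and negative modulators judged by AC50.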

[2] = target: Cytochrome P450 1A2 (Homo sapiens) (UniProt P05177); assay: p450-cyp1a2 (AID 410; calls by dose curve; also: potency is read from the fitted curve at half-maximal effect;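 as to activity change, negative = inhibition: -100% = full effect of reference inhibitor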); conditions: recombinant CYP1A2, luciferin-ME demethylation, luminescence; series mostly up to 57 µM
Outline: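 Human CYP1A2 (20nM) demethylated Luciferin-ME at its Km (100uM) in 100mM KPO4. After 10 min compound preincubation, NADPH regeneration ran the reaction 60 min at room temperature. Luciferin was read by luminescence, normalized to 57 uM furafylline.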

[3] = NFAT Signaling Pathway (AID 444); conditions: Jurkat NFAT-bla M1, carbachol, beta-lactamase ratio, 5 h; at 38 µM (top of the series) unless noted;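 also: carbachol stimulus at about its EC50 of 1 µM final; % is scaled to controls: 0 for no effect and ±100 for the full control effect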
Outline: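 Read-out: CCF4 FRET ratio (460 nm/530 nm) after 1 h RT dye loading, used for %activity and AC50 from titration series. Cells: Jurkat NFAT-β-lactamase/M1 line, treated with compound plus 1 uM carbachol for 5 h, 37 °C.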

[4] = Stat Signaling Pathway (AID 446); conditions: ME-180 (cervical carcinoma) SIE beta-lactamase reporter, IL-6 stimulated, 5 h;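 also: ME-180 cervical cancer cells given 40 pM IL-6 alongside compound; SIE-controlled beta-lactamase reporter measured as 460/530 nm FRET emission ratio; % is scaled to controls: 0 for no effect and ±100 for the full control effect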
Outline: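 IL-6/STAT signaling read in ME-180 cells via an SIE beta-lactamase reporter. Stimulus was 40 pM IL-6 (its AC50) for 5 hrs, so both activation and inhibition register.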

[5] = target: Glucocorticoid receptor (Homo sapiens) (UniProt P04150); assay: GR-GFP Redistribution (AID 450;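 active = compounds whose dose series gives a full or clear partial fitted curve of increased nuclear translocation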; also: potency is read from the fitted curve at half-maximal effect); conditions: U2OS GR-GFP nuclear translocation, laser cytometry, 2 h
[6] = target: Glucocorticoid receptor (Homo sapiens) (UniProt P04150); assay: GR-EFC Redistribution (AID 451; calls by dose curve; also: potency is read from the fitted curve at half-maximal effect); conditions: CHO-K1 GR-EFC translocation, beta-gal luminescence, 2 h
Outline: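 Translocation of GR-ED fusion to nuclear EA restores b-gal, read by luminescence after 1 h room-temperature detection. Engineered CHO-K1 biosensor cells, 1,000/well, exposed 2 h at 37 C to titrations up to 46 uM final.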

[7] = target: Mitogen-activated protein kinase 10 (Mus musculus) (UniProt Q61831); assay: JNK3 AlphaScreen Assay (AID 530); conditions: JNK3 lysate, c-Jun phosphorylation; series mostly up to 57.1 µM;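 also: kinase came from lysate of stimulated human HepG2 cells; signal reports phosphorylation of biotinylated GST-cJun 1-79 at Ser73 with 10 µM ATP; % is scaled to controls: 0 for no effect and ±100 for the full control effect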
Outline: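 Room-temperature AlphaScreen kinase assay; pre-activated HepG2 lysate as JNK3 source, biotin-GST-cJun(1-79) substrate, 10 uM ATP, compound 15 min preincubation.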

[8] = target: Lysosomal acid glucosylceramidase (Homo sapiens) (UniProt P04062); assay: Glucocerebrosidase-p2 (AID 348; in the data active = potency below about 10 µM; also: potency is read from the fitted curve at half-maximal effect); conditions: purified GBA, blue fluorogenic substrate, 40 min
Outline: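 Compounds titrated from 0.6 nM upwards against 0.2 nM enzyme in pH 5.9 citric acid/KH2PO4, taurocholate, tween-20; blue fluorogenic substrate 80 uM, 40 min room temperature, stopped and read Ex 365/Em 440 for AC50.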

[9] = Cell Viability - BJ (AID 421; calls by dose curve;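 also: potency is read from the fitted curve at half-maximal effect; cells exposed to compound for 40 hours at 37 °C before readout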); conditions: BJ fibroblast viability, qHTS
Outline: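 Quantitative HTS: ATP depletion in BJ cells after 40 hr compound exposure in complete culture medium, detected with CellTiter-Glo; AC50 from standard Hill fits.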

[10] = Cell Viability - Jurkat (AID 426;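 active = dose-dependent loss of cell ATP signal giving a full or clear fitted curve, ranked by lower potency value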; also: potency is read from the fitted curve at half-maximal effect); conditions: qHTS
Outline: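 Jurkat (clone E6-1, human T-cell leukemia) cells, 5000/well in complete medium, were exposed to compound for 40 hr at 37 °C. Viability was read as intracellular ATP by CellTiter-Glo luminescence; AC50 came from Hill fits of concentration-response data.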

[11] = Cell Viability - Hek293 (AID 427;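 active = compounds whose dose-response curve shows a full or clear partial loss of cell viability, called from curve shape rather than a numeric limit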;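 also: potency is read from the fitted curve at half-maximal effect; cells exposed to compound for 40 hours at 37 °C before reading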); conditions: qHTS
Outline: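 AC50 values derive from Hill-modelled concentration-response of ATP-based luminescence, normalized between DMSO-only and 100 uM tamoxifen controls. Cells were exposed in complete culture medium for 40 hr at 37 °C before detection.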

[12] = Cell Viability - HepG2 (AID 433; calls by dose curve;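 also: potency is read from the fitted curve at half-maximal effect; potency for ATP loss meaning cytotoxicity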); conditions: qHTS
Outline: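 Cytotoxicity is scored as loss of intracellular ATP in HepG2 cells exposed to compounds for 40 h. Concentration-response curves, normalized to DMSO and 100 uM tamoxifen, give AC50 values.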

[13] = Cell Viability - MRC5 (AID 434; calls by dose curve;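 also: potency is read from the fitted curve at half-maximal effect; potency reflects cytotoxicity seen as loss of intracellular ATP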); conditions: MRC5 lung fibroblast viability, qHTS
Outline: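 qHTS cytotoxicity in human lung fibroblast MRC5 cells; 40 hr treatment, 37 °C; cellular ATP by luciferase luminescence; DMSO = 0%, 100 uM tamoxifen = 100% inhibition; Hill-fit AC50.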

[14] = Cell Viability - SK-N-SH (AID 435; calls by dose curve;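 also: potency is read from the fitted curve at half-maximal effect; compound exposure lasted 40 h at 37 °C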); conditions: SK-N-SH neuroblastoma cell viability qHTS
Outline: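 Cells seeded at 1500 per well and incubated 5 hr at 37 °C. Compound added, then 40 hr at 37 °C. CellTiter-Glo added, 20 min at room temperature, luminescence read.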

[15] = Cell Viability - N2a (AID 540; active = well fitted curve in the direction sought with a large enough effect; an effect the other way counts as inactive or inconclusive; also: potency is read from the fitted curve at half-maximal effect; nearly all actives have a fitted effect of over 45% in size); conditions: N2a mouse neuroblastoma cell viability; activity change, negative = cytotoxicity: at 92.2 µM (top of the series)
Outline: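 Mouse neuroblastoma N2a cells (1500/well) were preincubated 5 hr at 37 °C, then exposed to compounds for 40 hr at 37 °C in complete medium. Viability was read as intracellular ATP by CellTiter-Glo luminescence; AC50 from Hill fits.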

[16] = Cell Viability - NIH 3T3 (AID 541; active = well fitted curve in the direction sought with a large enough effect; an effect the other way counts as inactive or inconclusive; also: potency is read from the fitted curve at half-maximal effect; nearly all actives have a fitted effect of over 25% in size); conditions: NIH 3T3 cell viability, qHTS; activity change, negative = cytotoxicity: at 92.2 µM (top of the series)
Outline: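 NIH 3T3 mouse embryo fibroblasts (1000 cells/well) were plated in complete medium and treated with compound for 40 hr at 37 °C. Viability was read as intracellular ATP by CellTiter-Glo luminescence; AC50 values came from Hill-equation fits of concentration-response data.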

[17] = Cell Viability - HUV-EC-C (AID 542; active = well fitted curve in the direction sought with a large enough effect; an effect the other way counts as inactive or inconclusive; also: potency is read from the fitted curve at half-maximal effect; nearly all actives have a fitted effect of over 35% in size); conditions: HUV-EC-C endothelial cell viability, qHTS; series mostly up to 92.2 µM
Outline: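 HUV-EC-C normal human vascular endothelial cells, 1000 cells/well, pre-incubated 5 hr at 37 °C, then exposed to compounds for 40 hr at 37 °C in complete medium. Viability measured as intracellular ATP by CellTiter-Glo luminescence; AC50 from Hill fits.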

[18] = Cell Viability - H-4-II-E (AID 543; active = well fitted curve in the direction sought with a large enough effect; an effect the other way counts as inactive or inconclusive; also: potency is read from the fitted curve at half-maximal effect; nearly all actives have a fitted effect of over 35% in size); conditions: H-4-II-E rat hepatoma viability; series mostly up to 92.2 µM
Outline: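 Rat hepatoma H-4-II-E cells (1500/well) were plated, incubated 5 hr at 37 °C, then exposed to compounds for 40 hr at 37 °C. Cellular ATP was read by CellTiter-Glo luminescence; AC50 came from Hill-equation fits of concentration-response data.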

[19] = Cell Viability - SH-SY5Y (AID 544; active = well fitted curve in the direction sought with a large enough effect; an effect the other way counts as inactive or inconclusive; also: potency is read from the fitted curve at half-maximal effect; nearly all actives have a fitted effect of over 55% in size); conditions: SH-SY5Y neuroblastoma cell viability; viability change, negative = cytotoxic: at 92.2 µM (top of the series)
Outline: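 Human neuroblastoma SH-SY5Y cells (1500/well) in complete medium were exposed to compounds for 40 hr at 37 °C; intracellular ATP was then quantified by CellTiter-Glo luminescence after 20 min at room temperature. AC50 came from Hill-equation concentration-response fits.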

[20] = Cell Viability - Renal Proximal Tubule (AID 545; active = well fitted curve in the direction sought with a large enough effect; an effect the other way counts as inactive or inconclusive;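 also: 0% = DMSO only and -100% = 100 µM tamoxifen; nearly all actives have a fitted effect of over 40% in size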); conditions: renal proximal tubule cells viability, primary cells of rat origin; activity change, negative = cytotoxicity: at 91.7 µM (top of the series)
Outline: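 Cytotoxicity is scored as a concentration-dependent drop in cellular ATP in primary rat renal proximal tubule cells exposed for 40 hr. AC50 derives from Hill modelling.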

Sequence of Cytochrome P450 1A2 (Homo sapiens) (P05177 whole entry, looked up): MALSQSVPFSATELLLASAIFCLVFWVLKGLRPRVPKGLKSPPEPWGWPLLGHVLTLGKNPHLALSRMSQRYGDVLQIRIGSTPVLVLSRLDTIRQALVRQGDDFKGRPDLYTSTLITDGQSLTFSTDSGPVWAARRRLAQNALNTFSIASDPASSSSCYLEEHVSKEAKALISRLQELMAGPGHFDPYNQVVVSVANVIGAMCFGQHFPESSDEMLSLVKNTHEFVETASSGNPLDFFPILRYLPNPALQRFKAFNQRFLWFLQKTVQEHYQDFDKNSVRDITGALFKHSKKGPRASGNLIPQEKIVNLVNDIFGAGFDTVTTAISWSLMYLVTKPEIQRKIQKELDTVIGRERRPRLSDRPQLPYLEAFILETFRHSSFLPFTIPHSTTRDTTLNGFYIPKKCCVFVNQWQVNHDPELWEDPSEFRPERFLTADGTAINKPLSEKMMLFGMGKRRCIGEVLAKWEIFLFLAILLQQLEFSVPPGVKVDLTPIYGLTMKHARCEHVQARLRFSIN
Sequence of Glucocorticoid receptor (Homo sapiens) (P04150 whole entry, looked up, the tested form may be a part): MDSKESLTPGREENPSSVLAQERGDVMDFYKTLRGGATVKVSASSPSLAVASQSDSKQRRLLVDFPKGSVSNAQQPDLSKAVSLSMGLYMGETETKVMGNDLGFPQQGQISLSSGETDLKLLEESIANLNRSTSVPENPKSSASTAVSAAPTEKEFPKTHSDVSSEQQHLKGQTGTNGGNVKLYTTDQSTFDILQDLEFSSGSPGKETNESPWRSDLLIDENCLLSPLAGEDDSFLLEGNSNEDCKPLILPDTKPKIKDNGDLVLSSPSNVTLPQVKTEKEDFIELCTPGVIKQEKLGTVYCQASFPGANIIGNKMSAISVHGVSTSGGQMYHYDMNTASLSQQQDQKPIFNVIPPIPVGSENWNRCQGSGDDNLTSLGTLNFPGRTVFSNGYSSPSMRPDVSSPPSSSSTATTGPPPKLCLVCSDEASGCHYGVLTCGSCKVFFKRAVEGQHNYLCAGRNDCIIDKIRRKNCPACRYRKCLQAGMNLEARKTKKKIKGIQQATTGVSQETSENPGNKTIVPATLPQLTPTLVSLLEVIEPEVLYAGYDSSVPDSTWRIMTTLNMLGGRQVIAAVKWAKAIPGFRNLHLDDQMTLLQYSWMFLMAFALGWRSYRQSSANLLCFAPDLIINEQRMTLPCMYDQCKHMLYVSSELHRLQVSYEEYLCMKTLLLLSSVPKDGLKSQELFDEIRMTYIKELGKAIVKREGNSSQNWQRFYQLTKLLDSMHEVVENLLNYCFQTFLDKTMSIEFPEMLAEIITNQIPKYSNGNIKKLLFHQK
Sequence of Lysosomal acid glucosylceramidase (Homo sapiens) (P04062 whole entry, looked up): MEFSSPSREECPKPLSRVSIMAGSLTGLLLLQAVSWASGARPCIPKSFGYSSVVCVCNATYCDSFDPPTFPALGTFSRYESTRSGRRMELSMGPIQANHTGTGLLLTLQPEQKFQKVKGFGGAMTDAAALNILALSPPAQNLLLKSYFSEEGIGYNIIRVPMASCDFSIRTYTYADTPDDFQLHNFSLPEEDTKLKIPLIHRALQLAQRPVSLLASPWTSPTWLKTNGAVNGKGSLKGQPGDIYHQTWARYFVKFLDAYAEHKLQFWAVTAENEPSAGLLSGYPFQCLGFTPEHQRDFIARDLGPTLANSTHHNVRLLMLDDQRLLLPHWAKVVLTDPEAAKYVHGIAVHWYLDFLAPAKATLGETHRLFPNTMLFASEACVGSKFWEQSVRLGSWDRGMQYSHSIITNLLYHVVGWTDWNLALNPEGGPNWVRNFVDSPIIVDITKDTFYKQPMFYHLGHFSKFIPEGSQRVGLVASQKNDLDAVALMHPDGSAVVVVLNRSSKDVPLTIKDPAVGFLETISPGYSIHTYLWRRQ

Clc1ccc(N2CCN(Cc3c[nH]c4ncccc34)CC2)cc1
inactive: activity change, negative = inhibition ([1]; at 38 µM (top of the series)) -4.78% | activity change, negative = inhibition [3] -18.8% | activity, negative = inhibition ([4]; at 38 µM (top of the series)) -44.5% | Potency [5] > 46 µM | Potency [6] > 46 µM
inactive and 15.8 µM (active): Potency [2]

NCCCCCCCCCCN
inactive: activity change, negative = inhibition ([1]; at 38 µM (top of the series)) 4.16% | Potency [2] | activity change, negative = inhibition [3] 0.00398% | activity, negative = inhibition ([4]; at 38 µM (top of the series)) -2.37% | Potency [5] > 46 µM | Potency [6] > 46 µM

C[N+]1(C)CCC(OC(=O)C(c2ccccc2)c2ccccc2)CC1
inactive: activity change, negative = inhibition ([1]; at 38 µM (top of the series)) 10.3% | activity, negative = inhibition ([4]; at 38 µM (top of the series)) 22.3% | Potency [5] > 46 µM | Potency [6] > 46 µM | Potency [7]
active: activity change, negative = inhibition [3] -75%
10 µM (active) and inactive: Potency [2]

O=C1C(SCCO)=C(SCCO)C(=O)c2ccccc21
active: activity change, negative = inhibition ([1]; at 38 µM (top of the series)) -104% | Potency [2] 12.6 µM and 631 nM | activity change, negative = inhibition [3] -94.5% | activity, negative = inhibition ([4]; at 38 µM (top of the series)) 134%
inactive: Potency [5] > 46 µM | Potency [6] > 46 µM | Potency [7]

c1cnc2c(c1)ccc1cccnc12
active: Potency [2] 3.98 µM and 2 µM | Potency [10] 8.24 µM | Potency [11] 2.4 µM | Potency [12] 4.55 µM | Potency [14] 3.86 µM | Potency [15] 3.98 µM | Potency [16] 2.51 µM | Potency [17] 12.6 µM | Potency [18] 2.51 µM | Potency [19] 5.01 µM | activity change, negative = cytotoxicity [20] -87.9%
inactive: Potency [8] > 11.4 µM | activity change, negative = inhibition ([1]; at 7.69 µM (top of the series)) -13.2% | activity change, negative = inhibition ([1]; at 38 µM (top of the series)) 0.206% | Potency [9] > 92 µM | Potency [13] > 92 µM | activity, negative = inhibition ([4]; at 38 µM (top of the series)) -9.47% | Potency [5] > 46 µM | Potency [6] > 46 µM and > 9.22 µM | Potency [7]

Clc1ccccc1-c1nc(-c2ccncc2)no1
active: Potency [2] 79.4 nM
inactive: Potency [8] > 11.4 µM | activity change, negative = inhibition ([1]; at 7.69 µM (top of the series)) -0.307% | activity change, negative = inhibition [3] -8.15% [at 7.69 µM] | activity, negative = inhibition ([4]; at 7.69 µM (top of the series)) -6.11% | Potency [5] > 46 µM | Potency [6] > 9.22 µM | activity change, negative = inhibition [7] 3.99% [at 11.4 µM]

NCCCCC(=O)O
inactive: activity change, negative = inhibition ([1]; at 38 µM (top of the series)) -6.31% | Potency [2] | activity change, negative = inhibition [3] -1.14% | activity, negative = inhibition ([4]; at 38 µM (top of the series)) 0.307% | Potency [5] > 46 µM | Potency [6] > 46 µM | Potency [7]

From PubChem BioAssay (NCATS)
